About 83,000 compounds went through this panel and 20% of them were active in at least one assay; those are over-represented in the sample as a whole.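 Cell lines were cultured in 96-well plates, exposed to a single compound concentration, and assessed for percent growth 48 hours later.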 Activity calls are given as the source filed them. How the source made its calls: active means growth percent below 10; inactive means the rest.

The experiment has as its system HL-60(TB) leukemia. Kind of experiment: NCI-60 one-dose screen, 48 h (100 = growth as untreated, 0 = no growth, -100 = all killed). The conditions noted are these: 10 µM unless noted.
As for `COc1cccc(/C=C/C(=O)c2cccc(Nc3nc(Nc4ccccc4)nc(Nc4ccccc4)n3)c2)c1`, the growth was 94.2% (inactive).
`COC(=O)c1ccc(NC(=O)CSc2nc(-c3ccc(F)cc3)nc3ccccc23)cc1`: the growth is 94.3% (inactive).
In the case of `Nc1cc(C(=O)O)[nH]c(=S)n1`, the growth is 123% (inactive).
The result for `COc1cc(-c2csc(NC(=O)c3cc(C(F)(F)F)cc(C(F)(F)F)c3)n2)cc(OC)c1OC` reads 29.6% (inactive).
Then `N/C(=N\C(N)=N\c1nc2ccccc2s1)c1cnccn1`, with 0.412% (active); and `CNC(=O)c1cc(Oc2cccc3nc(NC(=O)Nc4cc(C(F)(F)F)cc(C(F)(F)F)c4)ccc23)ccn1`, with 70.5% (inactive).
For the molecule `O=C1Nc2ccc(C(=O)O)cc2/C1=N/c1nnc(Sc2ccccc2)s1`, the growth was 96.4% (inactive).
For the molecule `C1=Cc2ccccc2N(c2nnc(-c3ccccc3)o2)c2ccccc21`, the growth is 86.8% (inactive).
As for `Clc1ccc(-c2nnc(Cn3ccnc3)o2)cc1`, the growth is 93.8% (inactive).
Then `Cc1cc(N2CCCC2)nc(NC2CCCC(Nc3ccnc4cc(Cl)ccc34)C2)n1` (stereo not given), with -68.5% (active); and `CC(=O)Nc1nccs1`, with 103% (inactive); and `N#Cc1c(N)c(C(=O)c2ccc3c(c2)OCCO3)n2c1CCCC2`, with -19.2% (active).
With `N/C(=N\O)c1cn(C2OC(CO)C(O)C2O)c2ncnc(N)c12` (stereo not given), the growth is -43.5% (active).
With `Oc1ccc(Br)cc1Sc1cc(Br)ccc1O`, the growth is 27.9% (inactive).
The result for `Cc1cc(C)n(C(=O)c2nn(-c3ccc(Cl)cc3)cc2O)n1` reads 39.8% (inactive); that for `CCCCCCC(C)(O)c1ccccc1` (stereo not given), 94.6% (inactive).
`COc1ccc(C2CC(=O)Nc3c2c(C)nn3-c2nc3ccccc3[nH]2)cc1` (stereo not given): the growth is -17% (active).
As for `CCN(CC)CCCNCc1cc(-c2ccccc2)nc2cc(Cl)ccc12`, the growth is 14% (inactive).
Consider `O=C1/C(=C/c2ccc(Cl)cc2)SC(=Nc2ccc(Cl)cc2)N1Cc1nc2ccccc2[nH]1`, for which the growth was 95.8% (inactive).
Regarding `C=CCn1c(SCC(=O)Nc2ccc(C(=O)/C=C/c3ccc(Cl)cc3)cc2)nnc1-c1cc(OC)c(OC)c(OC)c1`, the growth is 97.7% (inactive).
Regarding `CN1CCc2c(sc3nc4n(-c5ccc(Cl)cc5)cnn4c(=O)c23)C1`, the growth is 105% (inactive).
On to `COc1cc(NC(=O)CSc2nc3ccc(Cl)cc3c(=O)n2-c2ccc(F)cc2)cc(OC)c1OC`, for which the growth is 106% (inactive).
Then `COc1ccc(N(c2nc(-c3ccc([N+](=O)[O-])cc3)cs2)C(C)C)cc1`, with 90.1% (inactive); and `CCCCN1CCCC[C@@H]1C(=O)N[C@H](C(=O)N(C)[C@H](CCc1nc(C(=O)N[C@@H](Cc2ccccc2)C[C@H](C)C(=O)OC)cs1)C(C)C)C(C)C`, with 5.08% (active).
Take `COc1ccc(S(=O)(=O)n2cc(C(=O)C(=O)Nc3ccncc3)c3ccccc32)cc1F`: the growth is -46.4% (active).
As to `Oc1ccc(-c2[nH]c3ccccc3c2-c2nc3ccccc3o2)cc1`, the growth was 80.8% (inactive).
Turning to `O=C(Nc1ccccc1)Nc1ccc2cc3ccc(NC(=O)Nc4ccccc4)cc3nc2c1`, the growth is 50.9% (inactive).
Take `Cc1nc2sc(C(=O)Nc3ccccn3)c(N)c2cc1C(C)O` (stereo not given): the growth is 34.1% (inactive).
Turning to `O=C(Nc1ncc(Cc2ccccc2)s1)c1ccc2c(c1)OCCCO2`, the growth was 11.8% (inactive).
The result for `CC(=O)N1N=C(c2ccc(Nc3nc(Nc4ccc(F)cc4)nc(Nc4ccc(F)cc4)n3)cc2)CC1c1ccccc1` (stereo not given) reads 83% (inactive); that for `NC(=O)Nc1ccc2ncnc(Nc3ccc(Cl)cc3)c2c1`, 99.9% (inactive).
For `O=C(CNC(=O)c1cccc2ccccc12)Nc1ccccc1Oc1cccc(O)c1`, the growth was -24.1% [5 µM] (active).
Take `CSc1nn(-c2ccccc2)c2ncnc(Oc3ccc(C)cc3)c12`: the growth is 98.3% (inactive).
Consider `Cc1cn(C2CCCCO2)c(=O)nc1NO` (stereo not given), for which the growth is 102% (inactive).
For `CSc1nc(-c2ccco2)c(C#N)c(=O)n1C`, the growth is 95.9% (inactive).
Then `C=C(C)[C@@H]1CC[C@]2(CN)CC[C@]3(C)[C@H](CC[C@@H]4[C@@]5(C)CCCNC(C)(C)[C@@H]5CC[C@]43C)[C@@H]12`, with -52.8% (active); and `CCN(CC)C(=O)CC1=C(C)/C(=C/c2[nH]c(-c3ccc[nH]3)cc2OC)N=C1C`, with 0.518% (active); and `COc1cccc(/C=C2\SC(=Nc3ccc(NC(C)=O)cc3)NC2=O)c1OC`, with 101% (inactive).
On to `C[C@H]1[C@H]2[C@H]3CC[C@@H]4[C@@]5(C)C/C(=C/c6ccco6)C(=O)C(C)(C)[C@@H]5CC[C@@]4(C)[C@]3(C)CC[C@]23CO[C@]1(C)[C@@H](C(=O)/C=C\c1ccco1)C3`, for which the growth is 95.8% (inactive).
In the case of `Cc1ccc(C2=NN(c3ccc(S(N)(=O)=O)cc3)C(c3cn(-c4ccccc4)nc3-c3ccccc3)C2)cc1` (stereo not given), the growth is 16.5% (inactive).

(Values after PubChem BioAssay (NCI).)
